Unmarked numbers belong to inactive results. Results filed as inconclusive are left out. Activity calls are given as the source filed them. Unless noted, calls come from the whole dose curve; as a rule, active = well fitted curve in the direction sought with a large enough effect in the repeat runs; inconclusive = weak or mixed curves; inactive = no such curve, though single readings can be large; an effect the other way counts as inactive or inconclusive.

Data on six compounds can be found in PubChem BioAssay (Tox21).

Assay [1] is described as follows: qHTS assay to identify small molecule agonists of H2AX - cell viability counter screen (AID 1224847; calls by dose curve; note: nearly all actives have a fitted effect of over 30% in size; note: potency is the fitted concentration of half-maximal effect). The method, boiled down:
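Viability of CHO-K1 (wild type) cells after 3 hr compound exposure was measured by CellTiter-Glo luminescence.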
In general terms: qHTS replaces the single test concentration by a dilution series.

Assay [2] in a line: qHTS assay to identify small molecule antagonists of the estrogen related receptor (ERR) signaling pathway from Tox21 library (AID 1224848). Note: potency is the fitted concentration of half-maximal effect; nearly all actives have a fitted effect of over 50% in size. The essentials:
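Cells: ERR line, 2,000/well; 6 h preincubation 37 C/5% CO2. Cpd in DMSO via pin tool; 18 h, 37 C. ONE-Glo, 30 min RT, luminescence.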

Assay [3] in a line: qHTS assay to identify small molecule agonists of the estrogen related receptor (ERR) signaling pathway from Tox21 library (AID 1224849; calls by dose curve; note: % is set by controls: 0 for no effect and ±100 for the full control effect; nearly all actives have a fitted effect of over 15% in size). Particulars: ERR reporter cell line, ONE-Glo luciferase, 18 h; at 92.4 µM (top of the series) unless noted. The method, boiled down: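 Agonist signal is luciferase luminescence from an ERR reporter cell line treated 18 h at 37 C with DMSO-dissolved compounds, read 30 min after ONE-Glo addition at room temperature.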

The nature of assay [4]: qHTS RealTime-Glo MT Cell Viability Assay in HepG2 cells - 24 hour (AID 1224867). Note: nearly all actives have a fitted effect of over 50% in size. Note: potency is the fitted concentration of half-maximal effect. The essentials: (§1)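 Cells + NanoLuc/prosubstrate dispensed (600 cells/well) → 5 h at 37 C/5% CO2 → compounds in DMSO transferred → 40 h incubation at 37 C, luminescence read at 0, 8, 16, 24, 32, 40 h.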
A short description of assay [5]: qHTS RealTime-Glo MT Cell Viability Assay in HEK293 cells - 32 hour (AID 1224868). Note: potency is the fitted concentration of half-maximal effect; nearly all actives have a fitted effect of over 50% in size. The essentials: (§2)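 Tox21 10K qHTS, HEK293, 600 cells/well, RealTime-Glo reagent co-dispensed with cells; 5 h preincubation, compound by pintool, 37 C, luminescence at 0–40 h.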
Assay [6] can be described thus: qHTS RealTime-Glo MT Cell Viability Assay in HepG2 cells - 40 hour (AID 1224870). Note: nearly all actives have a fitted effect of over 50% in size. Note: potency is the fitted concentration of half-maximal effect. The method, boiled down:
(§3)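 HepG2 cells mixed with RealTime-Glo MT reagents (NanoLuc plus cell-permeant prosubstrate) were seeded at 600 cells/well, incubated 5 h at 37 C/5% CO2, then pinned with compounds in DMSO; nonlytic luminescence tracked viability during 40 h treatment.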

Assay [7] can be described thus: A CellTox Green Cytotoxicity Assay to monitor cytotoxicity in HEK293 cells - 40 hour (AID 1224871). Note: nearly all actives have a fitted effect of over 45% in size. Note: potency is the fitted concentration of half-maximal effect. The method, boiled down: (§4)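 Cytotoxicity was tracked continuously in HEK293 cells by a DNA-binding dye excluded from viable cells. Compounds were transferred in DMSO 5 h after seeding; fluorescence was recorded at intervals up to 40 h.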
Assay [8] can be described thus: qHTS RealTime-Glo MT Cell Viability Assay in HEK293 cells - 16 hour (AID 1224872). The method, boiled down: as §2
Assay [9] is described as follows: qHTS RealTime-Glo MT Cell Viability Assay in HepG2 cells - 8 hour (AID 1224873). Note: nearly all actives have a fitted effect of over 55% in size. Note: potency is the fitted concentration of half-maximal effect. The method, boiled down: as §3
Assay [10] is described as follows: qHTS RealTime-Glo MT Cell Viability Assay in HEK293 cells - 40 hour (AID 1224874). Particulars: RealTime-Glo luminescence; max response: hits give low values. The method, boiled down: (§5)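 Nonlytic bioluminescent viability monitoring. HEK293 at 600 cells/well with reagent; 5 h settle; compound transfer by pintool; plates held at 37 C and read at set time points.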

The nature of assay [11]: A CellTox Green Cytotoxicity Assay to monitor cytotoxicity in HEK293 cells - 24 hour (AID 1224875). For activity change: % is set by controls: 0 for no effect and ±100 for the full control effect. Note: nearly all actives have a fitted effect of over 45% in size. Note: potency is the fitted concentration of half-maximal effect. The method, boiled down: as §4
The nature of assay [12]: A CellTox Green Cytotoxicity Assay to monitor cytotoxicity in HepG2 cells - 16 hour (AID 1224876). Note: nearly all actives have a fitted effect of over 45% in size. Note: potency is the fitted concentration of half-maximal effect. The essentials: (§6)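 Real-time, homogeneous cytotoxicity readout: dead-cell DNA staining by CellTox Green in HepG2 monolayers, fluorescence measured at timed intervals up to 40 h of continuous compound exposure.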
The nature of assay [13]: A CellTox Green Cytotoxicity Assay to monitor cytotoxicity in HepG2 cells - 24 hour (AID 1224878). For Cytotoxicity: % is set by controls: 0 for no effect and ±100 for the full control effect. Note: nearly all actives have a fitted effect of over 45% in size. Note: potency is the fitted concentration of half-maximal effect. The method, boiled down:
as §6

The nature of assay [14]: A CellTox Green Cytotoxicity Assay to monitor cytotoxicity in HepG2 cells - 40 hour (AID 1224879). Note: nearly all actives have a fitted effect of over 40% in size. Note: potency is the fitted concentration of half-maximal effect. The essentials: as §6
The nature of assay [15]: A CellTox Green Cytotoxicity Assay to monitor cytotoxicity in HEK293 cells - 32 hour (AID 1224881). Note: nearly all actives have a fitted effect of over 40% in size. Note: potency is the fitted concentration of half-maximal effect. The method, boiled down:
as §4

Assay [16] in a line: A CellTox Green Cytotoxicity Assay to monitor cytotoxicity in HepG2 cells - 0 hour (AID 1224882). Note: % is set by controls: 0 for no effect and ±100 for the full control effect; nearly all actives have a fitted effect of over 35% in size. The method, boiled down:
as §6

Assay [17] is described as follows: qHTS RealTime-Glo MT Cell Viability Assay in HepG2 cells - 32 hour (AID 1224877). Note: nearly all actives have a fitted effect of over 55% in size. Note: potency is the fitted concentration of half-maximal effect. The method, boiled down:
as §1

A short description of assay [18]: qHTS RealTime-Glo MT Cell Viability Assay in HEK293 cells - 0 hour (AID 1224880). The essentials:
as §5

Assay [19] in a line: A CellTox Green Cytotoxicity Assay to monitor cytotoxicity in HEK293 cells - 0 hour (AID 1224869). The method, boiled down:
as §4

For `CCCCCCCCCCCCCCCCCCn1cc[n+](C)c1`, the Potency is 22.4 µM (active) in assay [1]; 5.42 µM (active) in [2]; 34.5 µM (active) in [4]; 7.72 µM (active) in assay [5]; 21.7 µM (active) in assay [6]; 19.4 µM (active) in [7]. The Potency in assay [8] was 24.4 µM (active); in [10], 7.72 µM (active); in assay [11], 21.7 µM (active); in assay [12] it was 38.7 µM (active); in [13], 24.4 µM (active); in assay [14], 19.4 µM (active). Moreover, in [15], the Potency is 19.4 µM (active). Further, the activity change, positive = activation in assay [3] is -74.3%. The Potency result in assay [9] and in assay [16] was “inactive” in each case.

On to `O=C(CCl)Nc1ccccc1`, for which the Potency entry in assay [1], in assay [4], in [6], in [9], in assay [11] and in [12] was “inactive” each time. Further, the Potency result in assay [17], in [13], in assay [18] and in assay [16] was “inactive” in each case. Also, the activity change, positive = activation in assay [3] is -72.1%.

On to `Cc1cc(SCc2sc(-c3ccc(C(F)(F)F)c(F)c3)nc2C)ccc1OCC(=O)O`, for which, in [1], the Potency was 101 µM (active). Also, the activity change, positive = activation in [3] is -21.2%. Further, the Potency result in assay [4], in assay [19], in assay [6], in [7], in [9] and in assay [11] was “inactive” in each case. In addition, the Potency entry in assay [12], in assay [17], in assay [13], in assay [14], in [18] and in [15] was “inactive” in each case. In addition, in [16], the Potency entry is “inactive”.

Consider `N#Cc1c(-c2ccc(Cl)cc2)[nH]c(C(F)(F)F)c1Br`, for which the Potency in assay [1] was 2.84 µM (active); in assay [5], 1.55 µM (active); in [7], 49 µM (active); in assay [8] it was 6.92 µM (active); in assay [15] it was 49 µM (active). For the same compound, the activity change, positive = activation in assay [3] is -60.7%. For the same compound, the Potency result in assay [4], in [19], in assay [6], in [11], in [12] and in assay [18] was “inactive” each time. Further, in assay [16], the Potency entry was “inactive”.

`CC(C)CC(C)Nc1ccc(Nc2ccccc2)cc1` (centres undefined): the Potency is 78.7 µM (active) in assay [1]; 47.7 µM (active) in [2]; 21.5 µM (active) in assay [5]; 48.2 µM (active) in assay [7]; 19.2 µM (active) in [8]; 42.9 µM (active) in assay [9]. The Potency in assay [10] is 21.5 µM (active); in assay [15], 48.2 µM (active). Further, in assay [3], the activity change, positive = activation is -75.8%. The Potency result in [19], in assay [12], in assay [13] and in assay [16] was “inactive” each time.

Turning to `CCC[CH2][Sn]([CH2]CCC)([CH2]CCC)[O]C(=O)c1ccccc1`, the Potency in assay [1] is 0.713 µM (active); in [4] it was 0.49 µM (active); in assay [5], 0.389 µM (active); in assay [6], 0.389 µM (active); in [7], 0.692 µM (active); in [8], 0.436 µM (active). In addition, the Potency in assay [9] was 0.776 µM (active); in [10], 0.389 µM (active); in [11], 1.95 µM (active); in [12], 0.692 µM (active); in assay [17] it was 0.436 µM (active); in assay [13], 0.692 µM (active). Further, in assay [14], the Potency was 0.549 µM (active). Also, the activity change, positive = activation in assay [3] is -78%. Besides, the Potency result in assay [19] and in [16] was “inactive” in each case.
